Tests used:
Experiment in all cases: PBM binding z-score (relative to random genomic background probes); higher = stronger binding; sequences stand for … in GC…GCGATTGACAGCGTAGAATGAAGG
[1] = system: PPARg:RXRa DBDmut IVT, anti-RXR (DBD mutation: RXRa K156A/R161A, NR concentration 270 nM, RXRa partner concentration 90 nM)
Method in brief: (§1)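 Each nuclear receptor dimer, without ligand, was incubated for 1 h on custom Agilent 4×180K protein-binding microarrays. Binding was detected with antibodies against each partner (one per run), and scanned fluorescence was regression-normalized. The binding z-scores are referenced to random human genomic background probes.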

[2] = system: PPARg:RXRa IVT, anti-PPARg (NR concentration 270 nM, RXRa partner concentration 90 nM)
Method in brief: as §1

[3] = system: PPARg DBDmut:RXRa IVT, anti-PPARg (DBD mutation: PPARg1 K132A/R137A, NR concentration 270 nM, RXRa partner concentration 90 nM)
Method in brief: as §1

[4] = system: PPARg DBDmut IVT, anti-PPARg (DBD mutation: PPARg1 K132A/R137A, NR concentration 270 nM)
Method in brief: as §1

[5] = system: PPARg homodimer (NR concentration 180 nM)
Method in brief: as §1

[6] = system: PXR:RXRa (NR concentration 270 nM, RXRa partner concentration 90 nM)
Method in brief: as §1

[7] = system: PXR homodimer (NR concentration 270 nM)
Method in brief: as §1

[8] = system: RARa:RXR (NR concentration 270 nM, RXRa partner concentration 90 nM)
Method in brief: as §1

[9] = system: RARa homodimer (NR concentration 270 nM)
Method in brief: as §1

[10] = system: RARb:RXRa (NR concentration 270 nM, RXRa partner concentration 90 nM)
Method in brief: as §1

Sequence	PBM binding z-score [1]	PBM binding z-score [2]	PBM binding z-score [3]	PBM binding z-score [4]	PBM binding z-score [5]	PBM binding z-score [6]	PBM binding z-score [7]	PBM binding z-score [8]	PBM binding z-score [9]	PBM binding z-score [10]
GCTGCTAGGTCAACTCATGGTCAGCTAAAGCTCG	4.52	4.36	-0.224	0.163	1.2	1.83	-0.544	2.76	0.409	4.46
TAGCATAGGTCATTCAGGGGCCAGTATAGAAAGC	1.02	2.08	0.638	0.381	5.69	4.14	0.0442	5.79	1.25	4.4
ACTAGCAGCCCAAGGGTCACTCAAGATTAGTCCG	-0.509	1.13	-0.437	-0.614	1.34	2.97	0.208	3.58	0.48	3.27
CGTCCAAGGTCAAAGAGGTCAGTGAATGCCGAGT	3.99	4.53	0.213	-0.987	5.13	6.71	12.7	6.05	1.8	5.48
CGAATTAGGTCAAGGACAGTGAATCTCCGCACGC	8.12	8.06	3.79	1.82	1.89	1.28	0.205	2.79	0.19	4.18
AGAACGAGGTTAAGATCAGGGAAACAGAATACAT	1.95	2.16	1.47	0.398	0.757	1.27	0.776	1.89	0.576	1.91
TCTAGTTGGTCAAAGGTCACACAGTCGAAATGCG	3.56	5.99	1.3	1.88	4.79	6.01	1.76	7.79	3.16	5.05
CGAACTAGGTAATCCAGGACAGTGAATACATTGA	5.67	4.69	0.81	0.796	0.0161	-0.34	-0.311	-0.156	0.04	0.0507
CCTACTGGGGCATAAGGTTACCATAAGCCAGCCC	4.53	5.02	0.0293	-0.184	1.28	0.306	0.0136	1.42	0.103	1.74
GCTAGTTGGTCAGTAAAAGGTAACACACCGGTCG	0.651	0.622	-0.712	0.0528	0.535	0.2	0.0944	0.372	0.548	1.03
TCGAGTAGGTTACCAATGGGGCATTAAGCTTTCT	2.97	2.74	-0.388	-0.404	-0.656	-0.325	-1.08	0.0202	-1.28	0.864
TGAATGAGGTTATAAGATCAGGGAGCGTTGCAAA	0.796	1.56	0.774	-0.572	0.0916	0.406	-0.17	0.968	-0.286	1.03
TCATACAGGTAATACAGGTGAAAGTCGGCATCTA	3.1	2.32	1.11	1.28	1.24	0.855	0.48	1.23	1.28	0.835
TCTCGGAGGACACGAAAGGACAGAGCTCGACATC	1.47	0.125	-0.295	-0.96	-0.288	-0.168	-0.334	0.0232	-0.282	2.03
ACTAGCAGGCCAAATTTGGGTCACTCAAACAAAG	2.87	4.17	0.302	0.302	0.993	0.803	-0.346	1.72	-0.199	1.54
ATCGAAAGGACGTGAGGTGAGTATACAGAAAGGC	-0.822	0.152	1.3	0.397	0.165	-0.361	-0.0869	0.0924	0.0832	1.09
CAAACTAGGTCAACGTCAAAGTCGGTTTGTGCCA	8.75	8.75	5.16	4.41	2.59	1.58	0.241	2.38	0.739	4.11
ATGTGTAGGTTATCGGGTCATTCAGTTTGCGCAT	4.63	5.37	1.53	2.39	3.67	4.09	9.38	4.11	2.56	2.75
TCTCGGAGGACACGAAAGGCCAGAGCTCGACATC	1.19	-0.0515	-0.613	-0.159	-0.541	-0.141	-0.472	0.327	-0.569	1.82
ATATGCAGGTTAGCTGGGGTCATTCAGACTAGGC	2.79	2.76	0.943	1.03	1.18	6.31	2.68	5.26	0.349	3.15

Sequence	PBM binding z-score [1]	PBM binding z-score [2]	PBM binding z-score [3]	PBM binding z-score [4]	PBM binding z-score [5]	PBM binding z-score [6]	PBM binding z-score [7]	PBM binding z-score [8]	PBM binding z-score [9]	PBM binding z-score [10]
ATCTCAAGGTAACAAGTTCAGTGAAAGAGAGGAC	0.525	1.3	1.3	1.1	1.41	1.88	2.27	1.33	1.14	2.08
TCTCGGAGGGCACGAAAGGTCAGAGCTCGACATC	1.78	2.45	-0.111	-0.16	3	5.57	0.576	5.45	0.74	4.79
CGTCCAAGGTCAAAGGTCAGTGGAGAGATGACGG	3.88	5.79	1.38	0.543	4.78	7.21	1.94	8.88	2.17	6.16
AGAACGAGGGCAGTGAGTTGATAGCACGGGTGGC	2.18	1.32	0.223	-0.247	-0.315	0.372	2	-0.326	-0.462	1.6
ATCTGTAGGTAAAGATAGTTCAGTGAATGCAAAT	1.63	1.5	0.849	0.832	0.977	1.03	0.786	0.946	0.896	0.675
GCTAGTTAGTCAGTAAAAGGTCACACACCGGTCG	0.245	2.45	0.12	0.0734	3.34	4.72	0.761	4.98	2.21	3.96
ATCTCGAGGTAAGACTCAGTTCAGTGAAGAACGC	-0.399	0.378	0.239	0.502	0.135	1.38	0.899	0.133	-0.44	0.228
CCGACTGGGGCGAGGTTACCATAACGCACAGCCA	0.314	0.726	-1.05	-1.46	0.254	0.372	-0.517	1.1	-0.00275	0.965
TCTCGGAGGACACGAGGGTCAGAGCTTTCCAGAG	1.25	0.292	-0.358	-0.909	0.294	0.835	-0.16	1.46	-0.665	2.38
CCTACTGGGTCAAGGTCATTGATCAGTCAAAGCA	6.45	7.7	0.76	0.202	2.56	5.07	2.3	4.8	0.915	4.73
TCTGCTAGGACAGTTGGTCAGCTAACGAGCTGCC	0.464	0.0709	-0.543	-0.756	-1.29	-0.745	-1.05	-0.557	-1.03	0.346
GCTGCTAGATCAGGTTGGTCAGCTAACGGGTACG	-0.422	-0.787	-0.302	-0.87	-0.314	-0.686	-0.557	-0.344	-1.48	-0.392
CCTTACGGGTCACTCCAGGTTATAGCATCGGAGT	2.98	3.86	-0.0737	-0.285	1.64	4.79	0.216	3.49	0.27	3.6
CCTAGCAGGCCAGGGTCAATCAAGCATTTCGCTT	0.298	0.837	-1.44	-2.02	1.08	3.43	-0.3	4.4	0.17	2.72
GAAACAGGGTCAGCTAGAGGCCAGAGTATGGAAA	2.53	3.11	0.33	-0.985	3.56	3.46	-0.0723	4.93	0.262	4.14
CCGACTAGGGCAGAAAGGTTACCATACCATCCGG	2.95	2.6	-0.185	-0.946	1.12	1.24	-0.00781	1.86	0.161	2.24
AGAATGAGGTTAAGATCGGGGAAACAGAATACAT	3.24	2.85	1.19	0.972	1.09	0.98	0.624	1.93	0.617	1.95
GCAGTCAGGTGAAACGCAGGTAACTCAGGGTGGC	1.84	0.996	-0.763	-0.908	-0.83	-0.443	-0.701	0.159	-1.13	1.03
TCATATAGGTAATACAAGTGAAAGTCGGCATCTA	4.19	2.25	0.992	1.83	1.46	0.916	0.336	1.3	1.79	0.7

— the supplement of paper PMC6555819
